# Assay outcomes (PubChem)
# The full list was thinned out, with hits kept by preference.
# Pf Dd2 growth = qHTS Primary assay for Inhibitors of Plasmodium falciparum Dd2 growth in vitro | P. falciparum Dd2 growth, SYBR Green, 72 h | Potency, µM (highest dose often 28.9 µM), for the others: at the top dose activity, negative = inhibition, actives largely listed as inhibitors | hit rate 4.3% among 120,000; active = well fitted inhibition curve with a large enough effect;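 also: plate controls were DMSO vehicle for no effect and reference drug for full effect; nearly all actives have a fitted effect of over 65% in size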
#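 Infected erythrocytes (Dd2, 0.3% parasitemia, 2.5% hematocrit final) are added to compound in RPMI-1640/Albumax II medium, grown 72 h at 37C in low oxygen, then lysed with saponin/Triton-X containing SYBR Green and read by fluorescence.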
# Active calls of the source: *; i = inactive; [ ] = remark or other dose. Potency is read from the fitted curve at half-maximal effect.
SMILES,Pf Dd2 growth
C=Cc1ccc(CSc2nc(-c3ccccc3Cl)nc3c2Cc2c(CO)cnc(C)c2O3)cc1,6.3µM*
O=C(c1ccc(Cl)cc1)N1CCC2(C1)C(=O)Nc1ccccc12 (stereo unspecified),0%
COc1ccc(C(=O)N2CCc3ccc(C(=O)NCc4cccs4)cc32)cc1,-18%
COc1ccc2c(c1)c(=O)c(C(=O)c1ccc(Cl)cc1)cn2CC(=O)Nc1ccc2c(c1)OCCO2,11µM*
OCCOCCn1cnc(-c2ccccc2)c1-c1ccccc1Cn1cccn1,-11%
Cc1c(Cl)cccc1-c1ccc(/C=C(\C#N)c2nc3ccccc3[nH]2)o1,i
COc1ccc2[nH]c(C[C@@H]3C[C@@H](C(C)C)[C@H](CNC(=O)Cn4cnnn4)C=C3C)nc2n1,i
CCc1ccccc1OCC(=O)c1ccc2c(c1)N(CCCC(=O)NCC1CCCO1)C(=O)CO2 (stereo unspecified),i
O=C1CO[C@H]2CCN(Cc3cccc(OC(F)(F)F)c3)CC[C@@H]2N1Cc1c[nH]c2ccccc12,7.9µM*
COc1ccccc1NC(=O)CSc1nnc(-c2cccc(Cl)c2)o1,10%
COc1ccc(-c2cn3nc(N4CCC(C(=O)Nc5cc(Cl)ccc5OC)CC4)sc3n2)cc1,i
CN(Cc1ccc(-n2cccn2)cc1)Cc1nc(Cc2cccc(F)c2)no1,5%
O=C(O)COc1ccc(-c2nccc3c2C(=O)N(Cc2cccc(C(F)(F)F)c2)CC(COc2cccnc2)O3)cc1 (stereo unspecified),i
COc1ccc(OCc2ccc(-c3nc(C#N)c(N4CCCCC4)o3)o2)cc1,9%
COc1ccc(-n2nc(C3CCN(Cc4ccc(F)cc4)CC3)[nH]c2=O)cc1,i
CCOc1ccc(C(=O)Nc2ccc3nc(SCC(=O)N(C)c4ccccc4)sc3c2)cc1,8.9µM*
CC(C)Cc1ccc(CN2CCC3(Cc4ccccc4CNC3=O)C2)cc1 (stereo unspecified),13µM*
COc1ccc(C(=O)N2CCC3(C2)C(=NC2CCCCC2)NC(=O)N3c2cccc(OC)c2)cc1 (stereo unspecified),32%
O=C(c1ccc2c(c1)OCO2)N1CC(Oc2ccc(F)c(F)c2)C1,9%
CN(Cc1cn(-c2ccccc2)nn1)Cc1noc2c1CCCC2,3%
Cc1cc(C(=O)N[C@H](C)c2onc(-c3cccnc3)c2C(=O)O)no1,9%[44.1 µM]
Cc1ccccc1S(=O)(=O)N1CCn2c(n[nH]c2=O)C1,-10%
Cc1cccc(NC(=O)N2C[C@@H](F)C[C@H]2C(=O)N2CCc3ccccc3C2)c1C,7.9µM*
O=C(COc1ccc(F)cc1)NCC(=O)N1CCN(c2ccccn2)CC1,-22%
COc1cccc(NC(=O)c2ccc(-c3nnc4ccc(NC(=O)C5CCC5)cn34)cc2)c1,0.28µM*
SMILES,Pf Dd2 growth
CCN1CCN(CCCNC(=O)c2cnn(-c3ccc(C)cc3)c2C2CCN(C(=O)OC(C)(C)C)CC2)CC1,-4%
CCc1ccc(S(=O)(=O)c2cn(C)c3cc(N4CCCC4)c(F)cc3c2=O)cc1,-10%
CCCCNC(=O)C1CCN(Cc2nc(-c3ccc(OC)c(OC)c3)oc2C)CC1,-4%
COCC1CCN(Cc2cn(-c3ccccc3C)nc2-c2ccc(OC)c(F)c2)CC1,10µM*
Fc1ccc2cnc(N3CCC(N[C@H]4C[C@@H]5OCC[C@H]45)CC3)nc2c1,8.9µM*
O=S(=O)(c1cccnc1)N1CC(c2noc(C3CCCN3CC3CC3)n2)C1 (stereo unspecified),6.3µM*
COCc1cc(C[C@@H]2C[C@H](NC(=O)c3ccnc(Cl)c3)C2(C)C)no1,i
C#CCOc1ccc(-c2nnc(Nc3cccc(C)c3)c3ccccc23)cc1,-4%
O=C(O)CO[C@@H]1COCC[C@H]1NC(=O)CCCn1cncn1,-2%
CN(C)CCNC(=O)c1cc2c(n1C)CCN(Cc1ccccc1)C2,13µM*
COc1ccc(-c2cc3c(ccn3C)c(C(=O)NCc3c(C)cc(C)[nH]c3=O)n2)cc1,-26%[44.1 µM]
Cc1cccc(-c2ccc3c(c2)C(=O)N2CC[C@H](NC(=O)NC(C)C)[C@H]2C(=O)N3)c1C,-22%[44.1 µM]
Cc1cc(NC(=O)N2CCCC(Cn3c(C)nc4cccnc43)C2)ccc1Br (stereo unspecified),-18%
CN1CCN([C@H]2CCN(C(=O)c3ncc(F)cc3F)C[C@H]2CCCO)CC1,-21%
CN(C(=O)c1cc2ccccc2s1)C1CCCN(C2Cc3ccccc3C2)C1 (stereo unspecified),i
CCN1C(=O)CCC2(C(=O)NCC3CC3)CCCC=C12 (stereo unspecified),-7%
COc1ccc(F)c(CN2CCC(CCC(=O)N3CCN(c4ccccc4)CC3)CC2)c1,-30%
COc1ccc(C2Cn3nnc(-c4noc(C5CC5)n4)c3CO2)cc1 (stereo unspecified),i
CC(C)OCCCN1C(=O)c2[nH]nc(-c3ccccc3O)c2C1c1ccccc1F (stereo unspecified),11µM*
CC(=O)N1CCC(C(=O)N[C@@H]2COCC[C@@H]2OCc2ccccc2)CC1,3%
CCc1cccc(NC(=O)Nc2ccc3c(c2)N(C)C(=O)c2ccccc2S3)c1,i
COc1ccc(C(=O)N2CCC3(CC2)NC(=O)N(Cc2ccccc2Cl)C3=O)cc1,6%
OCC1(CN2CCCC2)CCN(Cc2cc(F)cc(F)c2)CC1,i
O=C(Oc1ccccc1)N1CCC(Oc2cnc3c(ccn3-c3cncnc3)c2)CC1,i
CC(=O)NCCC(=O)N1Cc2ccccc2CC2(CCCN2CC2CCNCC2)C1 (stereo unspecified),20%
SMILES,Pf Dd2 growth
Cc1cccc(C(=O)NC2CCN(c3cc(-c4ccc(F)cc4)[nH]n3)C2)c1 (stereo unspecified),10µM*
c1ccc(C(c2cccs2)c2c[nH]c3ccccc23)cc1 (stereo unspecified),-20%
CC(=O)N1CCC(Cc2ncc(C)n2C(C)C)C1 (stereo unspecified),3%
COc1ccc(-c2nc3n(n2)C(c2ccc(O)cc2)C(C(=O)Nc2cccnc2)=C(C)N3)cc1OC (stereo unspecified),-5%
Cn1nnnc1SCCNCc1ccc(OCc2ccccc2)cc1,i
COc1cccc(OCc2nc3c(n2Cc2ccccc2)C(=O)N(C)CCN3)c1,i
O=C(Cc1cccc(F)c1)NC1CCN(c2cc(-c3ccc(F)cc3)[nH]n2)C1 (stereo unspecified),6.3µM*
COc1ccc(C2=CC(c3ccc(N(C)C)cc3)n3nnnc3N2)cc1 (stereo unspecified),83%
O=C(O)C[C@@H]1CCN(C(=O)C2CCCC2)C[C@@H]1CC1=NCCc2cc(F)ccc21,-4%[44.1 µM]
O=C(/C=C/c1ccco1)Nc1ccc(F)cc1,-14%
CC(=O)N1CC2(Cc3ccccc31)CN(C(=O)C1CC1)C2,-20%[44.1 µM]
Cn1cnnc1CC1CCCNC1 (stereo unspecified),16%
COc1cccc(CCC(=O)N2CCC(C3CCNC3)CC2)c1 (stereo unspecified),11%
CN(C)C(=O)N1CCc2nc(-c3ccccc3)nc(-c3ccc(Cl)cc3)c2C1,i
COCc1cc(C)nc2c1C(=O)NC(c1ccc(Br)cc1)N2Cc1ccccc1 (stereo unspecified),10µM*
Cc1nn2c(c1-c1ccccc1-c1ccccc1)N(Cc1ccc(OCC(=O)O)cc1)CCC2,i
Cn1cc(-c2ccc(F)c(Cl)c2)c2nc(CN3CC[S+](=O)([O-])CC3)cn2c1=O,-15%[44.1 µM]
COc1ccc(C(=O)N[C@H]2CO[C@H]3[C@@H]2OC[C@@H]3n2cc(CN(C)Cc3ccccc3)nn2)cc1,1%
